# Assay outcomes (PubChem)
# This is a sample that favours compounds with a hit; in the whole collection about 3.5% have one here.
# GPR151 activ: activators of human GPR151, primary screen, cell-based, PathHunter beta-arrestin, luminescence. PathHunter beta-arrestin GPR151 cells. activation, % at 11.2 µM. G-protein coupled receptor 151 (Homo sapiens), Q8TDV0. 650,000 tested, 1% active. AID 1508602, 2020; in the data active means activation above about 4.9%;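 further: 0% = median of compound wells and 100% = cells with positive control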
# Target sequence (Q8TDV0 whole entry, looked up): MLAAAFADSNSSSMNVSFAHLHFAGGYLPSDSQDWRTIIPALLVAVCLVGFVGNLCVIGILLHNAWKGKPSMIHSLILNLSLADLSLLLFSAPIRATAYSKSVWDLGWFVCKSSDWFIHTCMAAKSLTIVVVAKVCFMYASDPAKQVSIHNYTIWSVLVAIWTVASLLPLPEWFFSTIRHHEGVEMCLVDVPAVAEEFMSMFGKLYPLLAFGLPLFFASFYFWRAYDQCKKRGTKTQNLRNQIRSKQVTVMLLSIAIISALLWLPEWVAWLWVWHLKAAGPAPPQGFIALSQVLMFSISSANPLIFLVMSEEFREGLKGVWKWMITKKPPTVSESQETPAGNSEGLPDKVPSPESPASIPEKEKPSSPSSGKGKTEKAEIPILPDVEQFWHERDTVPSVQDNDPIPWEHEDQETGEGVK
# MITF inh: MITF inhibitors, primary screen, biochemical, AlphaScreen, human. Microphthalmia-associated transcription factor (Homo sapiens), O75030. AlphaScreen MITF homodimerization, bead proximity signal. inhibition, % at 2.6 µM. 650,000 tested, 0.91% active; in the data active means inhibition above about 50%;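 further: 0% = vehicle wells with protein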
# FBW7 activator: FBW7 E3 ligase activators, primary screen, biochemical, AlphaScreen, human; F-box/WD repeat-containing protein 7 (Homo sapiens), Q969H0; AlphaScreen FBW7–phospho-cyclin E peptide binding, activator screen; normalized activity (activation), % at 26.1 µM; 650,000 tested, 0.13% active; AID 1259310, 2017; in the data active means normalized activity above about 1.9%;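 further: purified mutant Fbw7 with reduced substrate affinity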
# TEAD-YAP inh: TEAD-YAP interaction inhibition, primary screen, TEAD-YAP interaction inhibitor project, luminescence, HEK-TIYL cells. TEAD-Gal4/YAP UAS-luciferase luminescence. inhibition, % at 9.12 µM. 640,000 tested, 1.4% active. AID 1259422, 2018; in the data active means inhibition above about 32%;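 further: 0% = median of test compound wells and 100% = reference inhibitor wells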
# MITF confirm: MITF inhibitors, retest of hits, confirmation, biochemical, AlphaScreen, triplicate; 4,700 tested, 16% active; inhibition, % at 2.6 µM; AID 1259372, 2018; shares compounds with MITF inh; AlphaScreen MITF homodimerization, biotin/His-MITF beads;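 active means inhibition above a cutoff derived from the DMSO control wells, cut at about 28% in these data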;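 further: 0% = MITF dimer wells with DMSO only; inhibitors lower the bead chemiluminescence by keeping MITF from dimerizing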
# AlphaScreen DR: AlphaScreen optical interference compounds, dose response, counter-screen, biochemical, HTS | 480 tested, 6% active | AlphaScreen optical interference counterscreen, cell-free | IC50, µM | AID 1259373, 2018 | shares compounds with MITF inh; call rule not given here
# AS interf ctr: AlphaScreen optical interference compounds, counter-screen for MITF inhibitor project, biochemical, triplicate; 4,700 tested, 7.6% active; inhibition, % at 2.6 µM; shares compounds with MITF inh; AID 1259376, 2018; LysRS AlphaScreen counterscreen, signal interference;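 active means inhibition above a cutoff derived from the DMSO control wells, cut at about 30% in these data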
# Numbers without * were called inactive; i = inactive; . = not tested or not shown; ! = not active in a repeat.
SMILES,GPR151 activ,MITF inh,FBW7 activator,TEAD-YAP inh,MITF confirm,AS interf ctr,others
COCCNCCOCCOc1cc(C)cc(C(C)C)c1,-1.2,52.6*,0.0,1.3,4.7,6.5,
Fc1cccc(CN2CCN(CC3CC4C=CC3C4)CC2)c1 (stereo not drawn),-0.3,70.5*,0.3,5.3,-2.8,-2.1,
O=S1(=O)CCC(N2COc3c(cc(Cl)c4cccnc34)C2)C1 (stereo not drawn),-0.1,54.8*,-0.7,14.4,39.4*,91.2*,
O=C1c2c(O)cccc2Cc2cccc(O)c21,-0.6,85.9*!,-0.1,0.5,115.5*,-22.9,AlphaScreen DR=>6.48
CSc1ccc(C(=O)O)s1,1.6,75.2*,0.4,-1.9,34.8*,7.3,AlphaScreen DR=>10.2
OC(CNCC1CCCCC1)COc1ccccc1 (stereo not drawn),0.1,-5.0,0.0,-4.8,.,.,
CP(=O)(Nc1ccc([N+](=O)[O-])cc1)c1nc2c(s1)CCCC2 (stereo not drawn),2.6,-7.9,-0.1,14.1,.,.,
COc1cc(C)ccc1OCCOCCN1CCCC(C)C1 (stereo not drawn),1.2,63.2*,-0.5,-0.7,-11.3,-6.7,
Cc1ccc(-c2noc(CCC(=O)NC3CCCC3)n2)cc1,-1.6,31.2,0.6,-1.1,.,.,
C/C(=N/NC(=O)c1cc(O)cc(O)c1)c1ccco1,-0.9,5.0,0.1,0.3,.,.,
CN1CCSc2ccc(C(=O)N3CCCCCC3)cc21,0.0,13.1,0.3,-19.4,.,.,
C=C1c2c(Cl)ccc(O)c2C(O)=C2C(=O)[C@]3(O)C(O)=C(C(N)=O)C(=O)[C@@H](N(C)C)[C@@H]3[C@@H](O)[C@H]12,0.2,62.8*,-0.5,5.4,85.3*,30.1*!,AlphaScreen DR=i
CC(=O)N1N=C(c2ccccc2)CC1c1ccccc1O (stereo not drawn),0.3,-13.8,-0.3,9.6,.,.,
O=[N+]([O-])c1ccc(N/N=C/c2ccco2)c(S(=O)(=O)N2CCOCC2)c1,0.1,63.4*,0.2,-5.1,33.4*,-0.9,AlphaScreen DR=>6.48
CC(CNC(=O)c1cc(-c2ccco2)[nH]n1)c1ccccc1 (stereo not drawn),1.5,5.3,0.0,-14.2,.,.,
O=C(c1cccnc1)N1CCN(Cc2ccc(Br)cc2)CC1,3.2,69.5*,-0.5,6.5,-4.9,-4.4,
CCOC(=O)c1ccc(Oc2nc(N(C)C)nc(N(C)C)n2)cc1,1.4,54.4*,-0.3,-10.3,2.7,6.7,
O=C(NC1CCCCC1)c1nn2c(c1Br)NC(c1cccs1)CC2C(F)(F)F (stereo not drawn),1.1,59.9*,0.1,-0.6,-8.7,-8.8,
O=[N+]([O-])c1cc(CN2CCN(c3cccc(C(F)(F)F)c3)CC2)c(O)c2ncccc12,-0.6,18.6,0.0,20.3,.,.,
CC(C)(C)n1nnnc1C(c1cccs1)N1CCN(Cc2ccc3c(c2)OCO3)CC1 (stereo not drawn),-0.8,78.5*,0.4,3.9,14.6,17.4,
Cc1ccc(NC(=S)N(Cc2cccnc2)Cc2ccccc2Cl)cc1Cl,2.5,-2.3,0.0,-0.4,.,.,
CC1(NCC(O)COc2ccccc2)CCS(=O)(=O)C1 (stereo not drawn),0.4,64.9*,-0.3,7.6,2.4,-2.4,
Cc1ccc(-c2ccc(OCCN3CCOCC3)nc2)cc1,0.5,16.8,-0.2,-23.2,.,.,
COc1cc(CN2CCN(Cc3cccc(C)c3)CC2)cc2c1OCO2,1.3,57.7*,0.1,1.2,0.7,-0.8,
COc1cccc(/C=N/Nc2ccc([N+](=O)[O-])cc2)c1O,-1.7,9.7,1.1,-48.8,.,.,
O=C(N1CCC(Nc2nc3c(c(=O)[nH]2)CCCC3)CC1)C1(c2ccccc2)CC1,1.2,-0.3,-0.1,13.1,.,.,
Cc1[nH]ncc1-c1ccc(NC(=O)[C@H](N)Cc2cccc(Br)c2)cc1,-1.9,25.8,0.8,10.1,.,.,
